Results on eleven compounds are retold here after PubChem BioAssay (EPA / NIEHS).

Experiment [1] in a line: CCTE_Shafer_MEA_acute_firing_rate_mean: CCTE's Neural Acute Assay for Mean Firing Rate, Shafer Lab (AID 2284009).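 Note: analyzed for loss of signal so actives lower firing rate relative to DMSO.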 Put shortly: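 Rat primary cortical neurons on 48-well MEA plates, dosed at 0.03-40 uM on DIV 13 or 15; 40 min spontaneous activity recorded at 37 C before and after compound. Spike rate per electrode averaged per well, expressed as percent change from baseline.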

A short description of experiment [2]: CCTE_Shafer_MEA_acute_burst_number: CCTE's Neural Acute Assay for Single-Electrode Bursts, Shafer Lab (AID 2284013). Put shortly:
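Primary rat cortical neurons on 16-electrode MEA wells, treated on DIV 13 or 15 with compound at 0.03-40 uM. Single-electrode burst count from 40-min recordings at 37 C before and after exposure; percent change from baseline per well, DMSO negative control.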

Experiment [3] can be described thus: CCTE_Shafer_MEA_acute_per_network_burst_spike_number_std: CCTE's Neural Acute Assay for Standard Deviation of Number of Spikes in a Network Burst, Shafer Lab (AID 2284020).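 Note: fitted for decrease in spike-number SD versus DMSO so actives lower it.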 An outline of the steps:
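Rat primary cortical neurons on 48-well MEA (16 electrodes/well), treated DIV 13 or 15 at 0.03-40 uM, ≥3 wells per compound. 40 min recordings at 37 C before and after dosing; value is percent change in network-burst spike-number SD, negative direction vs DMSO.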

Experiment [4] in a line: CCTE_Shafer_MEA_acute_network_burst_percentage: CCTE's Neural Acute Assay for Percentage of Network Bursts, Shafer Lab (AID 2284022).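 Note: curves fitted for loss so actives lower network burst percentage.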 An outline of the steps:
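Primary rat cortical neurons on 16-electrode MEA wells, treated on DIV 13 or 15 with compound (0.03-40 uM); 40-min baseline and 40-min post-exposure recordings at 37 C. Value is percent change in spikes within network bursts versus baseline, DMSO negative control.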

A short description of experiment [5]: CCTE_Shafer_MEA_dev_firing_rate_mean: CCTE's Neural Network Formation Assay for Mean Firing Rate, Shafer Lab (AID 2284031).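 For AC50: curve fitted for loss of firing so AC50 reflects decreased mean firing rate.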 Put shortly: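 Rat primary cortical neurons were seeded on multielectrode arrays and treated from plating through day 12, with redosing at each feed. Spontaneous spiking was recorded four times; mean firing rate AUC was fitted downward against DMSO.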

A short description of experiment [6]: CCTE_Shafer_MEA_dev_per_burst_spike_percent: CCTE's Neural Network Formation Assay for Percent of Spikes in a Burst, Shafer Lab (AID 2284032).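 For AC50: fitted as a decrease in burst spike percentage below DMSO baseline.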 An outline of the steps: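 Rat primary cortical neurons on 16-electrode MEA wells, dosed from plating day 0 for 12 days with renewal on DIV 5 and 9; spikes-in-bursts percentage averaged over bursting electrodes, collapsed as AUC across days 5, 7, 9, 12; loss direction versus DMSO.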

Experiment [7] is described as follows: CCTE_Shafer_MEA_dev_active_electrodes_number: CCTE's Neural Network Formation Assay for Number of Active Electrodes, Shafer Lab (AID 2284040; active = hit-call score of the fitted dose curve at least 0.9, where 1 is the maximum;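 for AC50: potency for loss of active electrodes versus DMSO so lower counts are hits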). An outline of the steps: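 Primary rat cortical neurons on 16-electrode MEA wells, exposed from day 0 through day 12 with compound renewed at DIV 5 and 9 feeds. Active electrodes (mean firing ≥5 spikes/min) counted at DIV 5, 7, 9, 12; trapezoidal AUC across days, loss-of-signal versus DMSO.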

A short description of experiment [8]: CCTE_Shafer_MEA_dev_burst_rate: CCTE's Neural Network Formation Assay for Burst Rate, Shafer Lab (AID 2284042).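 For AC50: potency for loss of burst rate below DMSO control.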 Put shortly: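 Cells plated, treated day 0; recorded DIV 5, 7, 9, 12; fed and re-treated DIV 5, 9. Endpoint: bursts per recording time, active-electrode well mean, trapezoidal AUC, fitted in decreasing direction against DMSO baseline.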
Experiment [9] in a line: CCTE_Shafer_MEA_dev_per_burst_interspike_interval: CCTE's Neural Network Formation Assay for Burst Interspike Interval, Shafer Lab (AID 2284044).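 For AC50: potency for a decrease of within-burst interspike interval below DMSO level.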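 Note: mean spike spacing inside bursts as AUC over recordings on days 5 7 9 12.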 Put shortly: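 Rat cortical primary cultures, 16 electrodes/well; compound from plating, renewed with full media change DIV 5 and 9. Spikes via adaptive detector; per-burst ISI well-mean over active bursting electrodes; AUC of DIV 5/7/9/12 recordings; loss-direction fit vs DMSO.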

A short description of experiment [10]: CCTE_Shafer_MEA_dev_burst_duration_mean: CCTE's Neural Network Formation Assay for Mean Burst Duration, Shafer Lab (AID 2284045).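 For AC50: curve fitted for loss meaning shorter burst duration than DMSO.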 Put shortly: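 Primary rat cortical neurons on 48-well 16-electrode MEA plates, exposed from day 0 with renewal at DIV 5 and 9; spontaneous activity recorded on days 5, 7, 9, 12. Well-mean burst duration across bursting electrodes, collapsed as trapezoidal AUC; DMSO baseline.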

Experiment [11] in a line: CCTE_Shafer_MEA_dev_interburst_interval_mean: CCTE's Neural Network Formation Assay for Mean Interburst Interval, Shafer Lab (AID 2284046).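 Note: well-mean interburst interval of bursting electrodes as AUC over four recording days; curve fitted for decrease in interburst interval relative to DMSO.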 Put shortly:
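Developing rat cortical networks on 48-well MEAs receive compound from the day of plating. Burst intervals from each active electrode are averaged per well, and AUC over the recording days is fitted in the negative direction against DMSO.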

Experiment [12] can be described thus: CCTE_Shafer_MEA_dev_inter_network_spike_interval_mean: CCTE's Neural Network Formation Assay for Mean Inter-network Spike Interval, Shafer Lab (AID 2284047). Put shortly: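 Rat cortical cultures, 1.5 x 10^5 cells/well on 48-well MEA plates; continuous exposure days 0–12, medium and compound refreshed DIV 5, 9. Mean time between consecutive network-spike peaks; AUC across DIV 5/7/9/12; DMSO baseline, negative fitting direction.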

A short description of experiment [13]: CCTE_Shafer_MEA_dev_network_spike_number: CCTE's Neural Network Formation Assay for Number of Network Spikes, Shafer Lab (AID 2284048).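 For AC50: fit as a loss of signal meaning fewer network spikes than DMSO.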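 Note: synchronized bursts across electrodes counted on days 5 7 9 12 and integrated as AUC.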 An outline of the steps: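 Primary rat cortical neurons on PEI/laminin 48-well MEA plates, dosed from plating day 0 for 12 days, renewed at DIV 5 and 9. Network spike counts recorded DIV 5, 7, 9, 12, collapsed as trapezoidal AUC; DMSO baseline.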

The nature of experiment [14]: CCTE_Shafer_MEA_dev_spike_duration_mean: CCTE's Neural Network Formation Assay for Mean Spike Duration, Shafer Lab (AID 2284051).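 For AC50: potency for a decrease in mean network spike duration versus DMSO.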 An outline of the steps: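 Readout is the average length of network spikes, clustered firing across electrodes, summed over DIV 5, 7, 9 and 12 as area under the curve. Neurons from rat cortex developed networks on MEA plates under continuous 12-day exposure.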

Experiment [15] is described as follows: CCTE_Shafer_MEA_dev_network_spike_duration_std: CCTE's Neural Network Formation Assay for Standard Deviation of Network Spike Duration, Shafer Lab (AID 2284052).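 Note: hits are decreases in network spike duration SD versus DMSO vehicle.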 Put shortly:
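Read-out is the trapezoidal area-under-the-curve across recordings made on days 5, 7, 9 and 12, fitted in the negative direction against DMSO baseline. Neurons were primary rat cortical cells treated from day 0, with treatment renewed at each feed.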

Experiment [16] can be described thus: CCTE_Shafer_MEA_dev_per_network_spike_spike_number_mean: CCTE's Neural Network Formation Assay for Mean Number of Spikes in a Network Spike, Shafer Lab (AID 2284053).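 For AC50: fitted as decrease in spikes per network spike relative to DMSO.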 An outline of the steps:
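Continuous twelve-day exposure of developing rat cortical networks grown over 16 microelectrodes per well; spontaneous firing is captured at four time points, and the per-network-spike spike number is integrated over development by trapezoidal AUC.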

The nature of experiment [17]: CCTE_Shafer_MEA_dev_per_network_spike_spike_percent: CCTE's Neural Network Formation Assay for Percent of Spikes in a Network Spike, Shafer Lab (AID 2284054). Put shortly: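 Rat primary cortical neurons were grown on 48-well MEA plates (16 electrodes/well), exposed from plating day 0 through day 12, with treatment renewed on DIV 5 and 9. Percent of spikes within 0.05 s network-spike peaks was measured, summarised as AUC across days 5, 7, 9, 12.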

Experiment [18] is described as follows: CCTE_Shafer_MEA_dev_mutual_information_norm: CCTE's Neural Network Formation Assay for Mutual Information Normalization, Shafer Lab (AID 2284091).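 For AC50: mutual information between electrodes summarised as area under curve across four recording days; potency is for a decrease in mutual information relative to DMSO.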 An outline of the steps:
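Primary rat cortical neurons on PEI-coated 48-well MEA plates, 1.5 x 10^5 cells/well, exposed from day 0 through day 12 with re-dosing at DIV 5 and 9. Mutual information between electrodes recorded days 5, 7, 9, 12; trapezoidal AUC, loss-of-signal fit versus DMSO.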

A short description of experiment [19]: CCTE_Shafer_MEA_dev_correlation_coefficient_mean: CCTE's Neural Network Formation Assay for Mean Correlation Coefficient, Shafer Lab (AID 2284093).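 For AC50: well mean pairwise spike train correlation integrated as AUC over recording days 5 to 12; potency fitted for loss of correlation relative to DMSO vehicle wells.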 Put shortly: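 Read-out: well-mean correlation coefficient of spike trains between electrode pairs, collapsed over four recording days as trapezoidal area-under-the-curve. Developing rat cortical neuron networks grown on MEAs received test chemical continuously from plating.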

For experiment [20], the system named is SERPINA7 (gene 6906). The experiment in a line: CCTE_GLTED_hTBG: CCTE's human Thyroxine-binding Globulin (TBG) Inhibition Assay, Great Lakes Toxicology and Ecology Division (GLTED) Lab (AID 2284343; active = hit-call score of the fitted dose curve at least 0.9, where 1 is the maximum;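 note: active chemicals lower fluorescence versus DMSO baseline by displacing probe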). An outline of the steps:
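hTBG + test chem, 2 h; ANSA probe displacement; fluorescence readout ex380/em475; DMSO = neg ctrl/baseline; cell-free.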

Results filed as inconclusive are left out. A structure can be active in one record and inactive in another. Active and inactive are the calls of the source. Rule for the calls, unless noted: active = hit-call score of the fitted dose curve at least 0.9, where 1 is the maximum; inactive = score below 0.9.

Regarding `O=c1c2ccccc2c(=O)c2c1cc(Cl)c1[nH]c3c([nH]c12)c(Cl)cc1c(=O)c2ccccc2c(=O)c13`, the outcome in experiment [1], in experiment [2], in experiment [3] and in experiment [4] was inactive.

As for `CC1CCCC1.[C-]#[O+].[C-]#[O+].[C-]#[O+].[Mn]`, the compound was called inactive in experiment [5], in experiment [6], in [7], in experiment [8], in [9] and in experiment [10]. The compound was called inactive in experiment [11], in [12], in experiment [13], in experiment [14], in experiment [15] and in experiment [16]. The compound was classed as inactive in experiment [17], in experiment [18] and in experiment [19].

With `c1ccc(P(c2ccccc2)c2ccccc2)cc1`, the AC50 (in general, the midpoint of the concentration-response curve, whichever way the signal moves) in [20] was 41.7 µM (active).

Consider `CC(C)(c1cc(Cl)c(O)c(Cl)c1)c1cc(Cl)c(O)c(Cl)c1`, for which, in [20], the AC50 was 8.77 µM (active).

In the case of `CC(C)CCCCCCCOP(=O)(Oc1ccccc1)Oc1ccccc1`, the result in experiment [5], in [6], in experiment [7], in [8], in experiment [9] and in experiment [10] was inactive. Further, the compound was classed as inactive in experiment [11], in experiment [12], in [13], in [14], in experiment [15] and in [16]. Besides, the call in experiment [17], in experiment [18] and in experiment [19] was inactive.

As to `CNC(=N[N+](=O)[O-])NCC1CCOC1` (stereo not given), the result in experiment [5], in experiment [6], in experiment [7], in experiment [8], in experiment [9] and in experiment [10] was inactive. The outcome in [11], in experiment [12], in experiment [13], in experiment [14], in [15] and in [16] was inactive. The outcome in experiment [17], in experiment [18] and in experiment [19] was inactive.

Consider `CC1(C)[C@H](C(=O)O[C@H](C#N)c2cccc(Oc3ccccc3)c2)[C@@H]1C=C(Br)Br`, for which the AC50 in experiment [1] is 1.62 µM (active); in experiment [2], 2.53 µM (active); in experiment [3], 0.642 µM (active); in experiment [4], 0.639 µM (active); in experiment [5] it was 3.1 µM (active); in experiment [6], 7.16 µM (active). The concentration at half-maximal activity (AC50) in experiment [7] is 8.89 µM (active); in experiment [8], 3.86 µM (active); in experiment [9], 15 µM (active); in experiment [10], 5.29 µM (active); in experiment [13], 0.853 µM (active); in [14], 6.4 µM (active). Besides, the AC50 in experiment [15] is 3.82 µM (active); in experiment [16] it was 3.96 µM (active); in experiment [17] it was 1.8 µM (active); in experiment [18], 0.641 µM (active); in experiment [19] it was 2.04 µM (active). Further, the compound was classed as inactive in experiment [11] and in [12].

In the case of `O=[N+]([O-])O`, the AC50 in [1] was 0.0885 µM (active); in experiment [2], 0.189 µM (active); in experiment [3], 0.003 µM (active); in [4], 0.0386 µM (active). Also, the result in experiment [1], in experiment [2], in [3] and in experiment [4] was inactive.

Turning to `CCOC(=O)COc1ccc(Cl)cc1Cl`, the AC50 in [20] was 24.6 µM (active).

Regarding `Cc1ccc(OP(=O)(Oc2ccc(C)cc2)Oc2ccc(C)cc2)cc1` (tested in a mixture with another compound), the AC50 in experiment [1] was 4.2 µM (active); in experiment [2], 3.7 µM (active); in [3] it was 3.32 µM (active); in experiment [4], 7.23 µM (active); in experiment [20], 1.03 µM (active). The outcome in [5], in experiment [6], in [7], in experiment [8], in experiment [9] and in experiment [10] was inactive. Moreover, the call in experiment [11], in [12], in [13], in experiment [14], in [15] and in [16] was inactive. Further, the result in experiment [17], in experiment [18] and in [19] was inactive.

With `O=C1Nc2ccc(Cl)cc2C(c2ccccc2)=NC1O` (stereo not given), the AC50 in experiment [20] is 37.3 µM (active).
